According to PubChem BioAssay (EPA / NIEHS):
The source made the active and inactive calls. Rule for the calls: active = hit-call score of the fitted dose curve at least 0.9, where 1 is the maximum; inactive = score below 0.9.

What was measured:
Details in all cases: mRNA level, 48 h; actives raise or lower the signal
[1] = read-out: Forkhead box O1 (FOXO1), FOXO1 (gene 2308); assay: LTEA_HepaRG_FOXO1: Life Technologies and Expression Analysis (LTEA) Assay for Forkhead box O1 (FOXO1) using HepaRG (AID 2283456)
Method in brief: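 HepaRG, 48 h exposure, 8-pt half-log series from 100 uM in 0.5% DMSO, duplicates; Fluidigm qRT-PCR mRNA, housekeeping-normalised; bidirectional fit vs DMSO baseline.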

[2] = read-out: growth arrest and DNA damage 45 (GADD45A), GADD45A (gene 1647); assay: LTEA_HepaRG_GADD45A: Life Technologies and Expression Analysis (LTEA) Assay for growth arrest and DNA damage 45 (GADD45A) using HepaRG (AID 2283458)
Method in brief: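 HepaRG, 48 h exposure, 8 conc. (top 100 uM, half-log steps), 0.5% DMSO vehicle, duplicates. Read-out: qRT-PCR mRNA level, housekeeping-normalized (ACTB/GAPDH/POLR2A). Curves fit bidirectionally vs DMSO baseline.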

[3] = read-out: Forkhead box O3 (FOXO3), FOXO3 (gene 2309); assay: LTEA_HepaRG_FOXO3: Life Technologies and Expression Analysis (LTEA) Assay for Forkhead box O3 (FOXO3) using HepaRG (AID 2283459)
Method in brief: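 qRT-PCR readout of FOXO3 transcript, normalized to three housekeeping genes (ACTB, GAPDH, POLR2A); gain or loss fitted against 0.5% DMSO vehicle. HepaRG cells, 48 h chemical exposure, 8-point half-log series, top 100 uM.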

[4] = read-out: ABC Transporter (ABCB1), ABCB1 (gene 5243); assay: LTEA_HepaRG_ABCB1: Life Technologies and Expression Analysis (LTEA) Assay for ABC Transporter (ABCB1) using HepaRG (AID 2283460)
Method in brief: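 HepaRG, 48 h exposure, 8-pt half-log series from 100 uM, 0.5% DMSO vehicle, duplicates. Readout: ABCB1 transcript by Fluidigm TaqMan qRT-PCR, housekeeping-normalized; bidirectional curve fit vs DMSO baseline.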

[5] = read-out: growth arrest and DNA damage 45 (GADD45B), GADD45B (gene 4616); assay: LTEA_HepaRG_GADD45B: Life Technologies and Expression Analysis (LTEA) Assay for growth arrest and DNA damage 45 (GADD45B) using HepaRG (AID 2283461)
Method in brief: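 HepaRG, ~100,000 cells/well, 48 h plating; serum-free induction medium; cpd 100 uM top, half-log x8, 0.5% DMSO, duplicate, 48 h; lysis in RLT, RNA isolation, qRT-PCR; norm ACTB/GAPDH/POLR2A; bidirectional fit vs DMSO.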

[6] = read-out: ABC Transporter (ABCC3), ABCC3 (gene 8714); assay: LTEA_HepaRG_ABCC3: Life Technologies and Expression Analysis (LTEA) Assay for ABC Transporter (ABCC3) using HepaRG (AID 2283462)
Method in brief: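 Human HepaRG, 48 h dosing, 8-pt half-log series from 100 uM, 0.5% DMSO vehicle, duplicates. ABCC3 mRNA by TaqMan qRT-PCR, housekeeping-normalized; bidirectional curve fit vs DMSO.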

[7] = read-out: ABC Transporter (ABCC2), ABCC2 (gene 1244); assay: LTEA_HepaRG_ABCC2: Life Technologies and Expression Analysis (LTEA) Assay for ABC Transporter (ABCC2) using HepaRG (AID 2283464)
Method in brief: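 HepaRG, 48 h post-plating; serum-free induction medium; cpd 8-pt, 100 uM top, half-log, 0.5% DMSO, duplicate, 48 h. Readout: ABCC2 mRNA by qRT-PCR, norm. ACTB/GAPDH/POLR2A. Bidirectional fit vs DMSO baseline.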

[8] = read-out: Broad substrate specificity ATP-binding cassette transporter ABCG2 (Homo sapiens) (UniProt Q9UNQ0); assay: LTEA_HepaRG_ABCG2: Life Technologies and Expression Analysis (LTEA) Assay for ABC Transporter (ABCG2) using HepaRG (AID 2283465)
Method in brief: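 HepaRG, 48 h exposure, 8-pt half-log series from 100 uM, 0.5% DMSO vehicle, duplicates. Readout: ABCG2 transcript by qRT-PCR (Fluidigm array), housekeeping-normalized; bidirectional curve fit relative to DMSO baseline.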

[9] = read-out: ATP-citrate lyase (ACLY), ACLY (gene 47); assay: LTEA_HepaRG_ACLY: Life Technologies and Expression Analysis (LTEA) Assay for ATP-citrate lyase (ACLY) using HepaRG (AID 2283466)
Method in brief: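 qRT-PCR readout of ACLY transcript after 48 h chemical treatment of HepaRG cells; expression normalized to three housekeeping genes. Eight-point half-log series, highest 100 uM, 0.5% DMSO vehicle. Gain or loss fitted against DMSO baseline.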

[10] = read-out: Peroxisomal acyl-coenzyme A oxidase 1 (ACOX1) gene, ACOX1 (gene 51); assay: LTEA_HepaRG_ACOX1: Life Technologies and Expression Analysis (LTEA) Assay for Peroxisomal acyl-coenzyme A oxidase 1 (ACOX1) gene using HepaRG (AID 2283467)
Method in brief: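 HepaRG, 48 h chemical exposure, 8-pt half-log series from 100 uM top, 0.5% DMSO vehicle, duplicates. Readout: ACOX1 mRNA by Fluidigm qRT-PCR, housekeeping-normalized; bidirectional fit vs DMSO baseline.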

[11] = read-out: Alkaline Phosphatase, Placental (ALPP) gene, ALPP (gene 250); assay: LTEA_HepaRG_ALPP: Life Technologies and Expression Analysis (LTEA) Assay for Alkaline Phosphatase, Placental (ALPP) gene using HepaRG (AID 2283468);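 for AC50: differentiated human HepaRG liver cells in serum-free induction medium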
Method in brief: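 HepaRG, 48 h plating then 48 h dosing, serum-free induction medium, 0.5% DMSO. 8 conc, half-log, max 100 uM, duplicates. Endpoint: ALPP transcript by qRT-PCR, housekeeping-normalized; gain or loss fitted vs DMSO.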

[12] = read-out: Bcl-2 (BAD) gene, BAD (gene 572); assay: LTEA_HepaRG_BAD: Life Technologies and Expression Analysis (LTEA) Assay for Bcl-2 (BAD) gene using HepaRG (AID 2283469)
Method in brief: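 HepaRG, 48 h exposure, 8-pt half-log curve from 100 uM in 0.5% DMSO, duplicates. Readout: TaqMan qRT-PCR for BAD mRNA, housekeeping-normalised (ACTB/GAPDH/POLR2A); gain or loss fitted against DMSO baseline.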

[13] = read-out: Bcl-2 (BAX) gene, BAX (gene 581); assay: LTEA_HepaRG_BAX: Life Technologies and Expression Analysis (LTEA) Assay for Bcl-2 (BAX) gene using HepaRG (AID 2283470)
Method in brief: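 qRT-PCR read-out of BAX mRNA, normalized to three housekeeping genes, after 48 h chemical exposure of human HepaRG cells in serum-free induction medium; eight-point half-log series, top 100 uM, 0.5% DMSO vehicle; bidirectional fit versus DMSO.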

[14] = read-out: adenosine kinase (ADK) gene, ADK (gene 132); assay: LTEA_HepaRG_ADK: Life Technologies and Expression Analysis (LTEA) Assay for adenosine kinase (ADK) gene using HepaRG (AID 2283471)
Method in brief: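 Differentiated HepaRG cells dosed 48 h in serum-free induction medium, 0.5% DMSO vehicle, eight half-log concentrations from 100 uM, in duplicate. ADK mRNA by TaqMan qRT-PCR normalised to ACTB, GAPDH, POLR2A; bidirectional fit versus DMSO.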

[15] = read-out: Alpha-fetoprotein (AFP) gene, AFP (gene 174); assay: LTEA_HepaRG_AFP: Life Technologies and Expression Analysis (LTEA) Assay for Alpha-fetoprotein (AFP) gene using HepaRG (AID 2283472)
Method in brief: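 qRT-PCR (Fluidigm TaqMan) readout of AFP transcript, normalized to three housekeeping genes, fitted bidirectionally against 0.5% DMSO baseline. HepaRG cells received chemicals for 48 h in serum-free induction medium, top concentration 100 uM, half-log steps.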

[16] = read-out: BCL2L11 (gene 10018); assay: LTEA_HepaRG_BCL2L11: Life Technologies and Expression Analysis (LTEA) Assay for Bcl-2 (BCL2L11) gene using HepaRG (AID 2283473)
Method in brief: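 Read-out is BCL2L11 transcript level by qRT-PCR, normalized to three housekeeping genes and fitted bidirectionally against 0.5% DMSO vehicle. HepaRG cells received chemicals for 48 h in serum-free induction medium, 100 uM down in half-log dilutions.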

[17] = read-out: Apolipoprotein A-V (APOA5) gene, APOA5 (gene 116519); assay: LTEA_HepaRG_APOA5: Life Technologies and Expression Analysis (LTEA) Assay for Apolipoprotein A-V (APOA5) gene using HepaRG (AID 2283474)
Method in brief: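 Readout is APOA5 transcript level by qRT-PCR on Fluidigm dynamic arrays, normalized to three housekeeping genes. HepaRG cultures received chemicals for 48 h at up to 100 uM (half-log steps, 0.5% DMSO), with gain or loss scored relative to DMSO.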

[18] = read-out: Apoptosis regulator Bcl-2 (Homo sapiens) (UniProt P10415); assay: LTEA_HepaRG_BCL2: Life Technologies and Expression Analysis (LTEA) Assay for Bcl-2 gene using HepaRG (AID 2283475)
Method in brief: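 qRT-PCR read-out (Fluidigm TaqMan) of BCL2 transcript, normalised to three housekeeping genes, after 48 h chemical exposure of HepaRG cells; 8-point half-log series, top 100 uM, 0.5% DMSO vehicle. Gain or loss of signal fitted relative to DMSO baseline.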

Measured: AC50

Chain of Broad substrate specificity ATP-binding cassette transporter ABCG2 (Homo sapiens) (Q9UNQ0 whole entry, looked up): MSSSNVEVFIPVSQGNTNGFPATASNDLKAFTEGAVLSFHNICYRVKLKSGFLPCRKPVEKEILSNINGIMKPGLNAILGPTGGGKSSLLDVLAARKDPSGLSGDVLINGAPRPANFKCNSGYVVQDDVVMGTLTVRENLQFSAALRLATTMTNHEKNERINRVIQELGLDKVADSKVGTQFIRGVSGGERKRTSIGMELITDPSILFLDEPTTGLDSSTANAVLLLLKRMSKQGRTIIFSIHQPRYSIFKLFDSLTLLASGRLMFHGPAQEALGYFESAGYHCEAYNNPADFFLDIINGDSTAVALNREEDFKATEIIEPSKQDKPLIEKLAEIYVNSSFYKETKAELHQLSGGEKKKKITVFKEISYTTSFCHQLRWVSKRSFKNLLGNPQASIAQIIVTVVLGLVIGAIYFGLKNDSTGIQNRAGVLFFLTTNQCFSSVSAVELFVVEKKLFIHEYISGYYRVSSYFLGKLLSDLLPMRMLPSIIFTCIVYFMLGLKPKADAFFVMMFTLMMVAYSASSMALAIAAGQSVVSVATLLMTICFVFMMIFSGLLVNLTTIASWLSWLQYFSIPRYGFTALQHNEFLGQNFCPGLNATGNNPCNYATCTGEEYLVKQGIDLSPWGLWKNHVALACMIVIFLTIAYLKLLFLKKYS
Chain of Apoptosis regulator Bcl-2 (Homo sapiens) (P10415 whole entry, looked up): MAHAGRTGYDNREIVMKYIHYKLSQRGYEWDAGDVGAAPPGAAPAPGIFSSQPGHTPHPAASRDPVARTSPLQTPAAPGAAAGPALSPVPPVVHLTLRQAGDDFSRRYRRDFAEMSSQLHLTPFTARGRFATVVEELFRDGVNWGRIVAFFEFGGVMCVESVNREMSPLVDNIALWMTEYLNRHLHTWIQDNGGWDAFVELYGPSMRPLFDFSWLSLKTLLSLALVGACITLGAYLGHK

Cc1ccc(-c2c(Cl)nc(C#N)n2S(=O)(=O)N(C)C)cc1
inactive: [4] | [8] | [13] | [16]
active: [1] 50 µM | [2] 22.5 µM | [3] 3.64 µM | [5] 8.98 µM | [6] 7.3 µM | [7] 4.39 µM | [9] 50 µM | [10] 4.39 µM | [11] 50 µM | [12] 68.3 µM | [14] 50 µM | [15] 3.99 µM | [17] 74.2 µM | [18] 87.4 µM

CNC(=S)S
not listed: [14]
inactive: all other assays above

O=C(O)COc1nc(Cl)c(Cl)cc1Cl
not listed: [14]
inactive: all other assays above
